The list is not random: actives were taken first. Their share in the collection is about 12%.
HP1b chromo inh = HP1-beta chromodomain-methylated histone interaction inhibition | hit rate 0.56% among 390,000 | AlphaScreen HP1-beta / biotin-H3K9me3 peptide binding | AID 540317 | Potency, µM (titrated, usually from 114 µM), for the others: at the top dose activity change, negative = inhibition, most hits filed as inhibitors; also: nearly all actives have a fitted effect of over 70% in size
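Compound inhibition of the preformed complex between 50 nM HP1-beta and 50 nM biotinylated H3K9me3 peptide was read by AlphaScreen. Buffer was PBS pH 7.4 with 0.01% Tween-20. Incubations ran 30 min at room temperature, with 10 ug/mL donor/acceptor beads.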
TDP1 inh = blocks human tyrosyl-DNA phosphodiesterase 1. recombinant TDP1, AlphaScreen DNA substrate cleavage. hit rate 0.28% among 350,000. Potency, µM (doses to about 130 µM), without a hit: top-dose activity change, negative = inhibition, hits mostly inhibitors. AID 485290; also: % is scaled to controls: 0 for no effect and ±100 for the full control effect; nearly all actives have a fitted effect of over 40% in size
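Recombinant human Tdp1 (E. coli-expressed, 1 nM final) preincubated with compounds 15 min at room temperature, then 5'-biotin/3'-phosphotyrosine-FITC DNA substrate (15 nM final) added for 5 min. AlphaScreen beads (10 ug/ml final) added 10 min; cleavage lowers signal.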
BAZ2B inh = blocks human BAZ2B; Q9UIF8; AlphaScreen BAZ2B-H3K14Ac peptide displacement; Potency, µM (doses to about 114 µM), inactives show top-dose activity change, negative = inhibition, most hits filed as inhibitors; hit rate 4.4% among 360,000; AID 504333; also: % is scaled to controls: 0 for no effect and ±100 for the full control effect; nearly all actives have a fitted effect of over 60% in size
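Compounds, titrated to a top concentration of 110 uM, were incubated 30 min at room temperature with preformed BAZ2B/acetyl-K14 H3 peptide complex (50 nM each). Proximity signal was measured by AlphaScreen after 20 min with beads.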
Sfp PPTase inh = inhibitors of Bacillus subtilis Sfp phosphopantetheinyl transferase. Biochemical Sfp PPTase activity, qHTS. Potency, µM, for inactives: largest response in the series, negative = inhibition, actives largely listed as inhibitors. hit rate 3.5% among 310,000. AID 1490;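 also: the enzyme is Sfp with the accession as filed and its product quenches rhodamine fluorescence; 0% = enzyme reaction without inhibitor and -100% = no enzyme wells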
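After 15 min at room temperature with compound, 15 nM Sfp received 5 uM rhodamine-CoA plus 12.5 uM BHQ-2-ybbR (50 mM Hepes pH 7.6, 10 mM MgCl2). Rate came from the fluorescence difference over 30 min, ex 525/em 598 nm.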
G9a inh = inhibitors of human histone lysine methyltransferase G9a; G9a H3K9 monomethylation, AlphaScreen, 2 h; Q96KQ7; Potency, µM (titrated, usually from 102 µM), inactives show top-dose activity, negative = inhibition, hits mostly inhibitors; hit rate 8.8% among 350,000; also: % is scaled to controls: 0 for no effect and ±100 for the full control effect; nearly all actives have a fitted effect of over 75% in size
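G9a (20 nM) preincubated 15 min RT with compounds, then 500 nM biotinylated H3K9 peptide and 20 uM SAM added; 2 h RT reaction. Monomethyl-H3K9 product detected by AlphaScreen with anti-H3K9me1 antibody, streptavidin donor and anti-rabbit IgG acceptor beads.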
JMJD2A Tudor = JMJD2A Tudor domain (human) inhibition | AlphaScreen JMJD2A-Tudor / H3K4me3 peptide binding | Potency, µM (series often up to 114 µM), for inactives: at the highest dose activity change, negative = inhibition, most hits filed as inhibitors | hit rate 4.4% among 390,000; also: % is scaled to controls: 0 for no effect and ±100 for the full control effect; nearly all actives have a fitted effect of over 50% in size
Target sequence (O75164 whole entry, looked up, the tested form may be a part): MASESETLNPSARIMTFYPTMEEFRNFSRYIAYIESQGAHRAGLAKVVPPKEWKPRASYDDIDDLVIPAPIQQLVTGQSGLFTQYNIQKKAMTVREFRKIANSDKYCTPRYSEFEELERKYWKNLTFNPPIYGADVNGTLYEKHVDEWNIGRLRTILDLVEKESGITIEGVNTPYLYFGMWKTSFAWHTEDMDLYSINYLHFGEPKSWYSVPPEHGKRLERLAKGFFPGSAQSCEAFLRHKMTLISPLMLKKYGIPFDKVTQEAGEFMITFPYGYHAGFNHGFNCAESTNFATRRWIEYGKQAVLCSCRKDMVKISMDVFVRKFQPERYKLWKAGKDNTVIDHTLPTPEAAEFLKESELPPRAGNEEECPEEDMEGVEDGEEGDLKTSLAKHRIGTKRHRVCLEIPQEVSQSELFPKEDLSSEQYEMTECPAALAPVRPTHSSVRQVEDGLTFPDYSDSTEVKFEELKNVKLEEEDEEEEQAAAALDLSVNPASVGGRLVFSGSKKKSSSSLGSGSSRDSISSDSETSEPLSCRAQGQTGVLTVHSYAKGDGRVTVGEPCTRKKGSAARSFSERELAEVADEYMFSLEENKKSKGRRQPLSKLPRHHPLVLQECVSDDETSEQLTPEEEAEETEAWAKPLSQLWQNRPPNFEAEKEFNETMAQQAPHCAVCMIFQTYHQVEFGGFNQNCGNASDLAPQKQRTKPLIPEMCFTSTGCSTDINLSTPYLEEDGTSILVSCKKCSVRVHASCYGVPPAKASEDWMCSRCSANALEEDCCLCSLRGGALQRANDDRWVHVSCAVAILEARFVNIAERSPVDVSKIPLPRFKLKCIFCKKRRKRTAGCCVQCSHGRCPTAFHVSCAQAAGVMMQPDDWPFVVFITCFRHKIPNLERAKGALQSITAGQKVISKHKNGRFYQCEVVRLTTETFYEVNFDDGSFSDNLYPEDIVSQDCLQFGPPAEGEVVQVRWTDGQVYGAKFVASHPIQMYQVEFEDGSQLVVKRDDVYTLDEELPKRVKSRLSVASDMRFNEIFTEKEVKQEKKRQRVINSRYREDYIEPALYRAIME
* hit, by the source's call; ? = inconclusive; nt = no result shown; ! = not confirmed by another sample; [ ] = another dose, or the depositor's remark. Calls follow the shape of the dose curve; as a rule, active = well fitted curve in the direction sought with a large enough effect; inconclusive = small, poorly fitted or top-dose-only effect, or another doubt; inactive = no such curve, though single readings can be large; an effect the other way counts as inactive or inconclusive. Potency is read from the fitted curve at half-maximal effect.

SMILES | HP1b chromo inh | TDP1 inh | BAZ2B inh | Sfp PPTase inh | G9a inh | JMJD2A Tudor
Cc1ccc(C)c(NC(=S)NCCSc2ccc(Cl)cc2)c1 | 30.1% | 9.5% | ? | 15.3% | 2.1%[59 µM] | -13.2%
CCn1c(SCC(=O)Nc2ccc(OC)c(S(=O)(=O)N3CCCCC3)c2)nnc1C1CC1 | 19.0% | 0.5% | 10.4% | nt | -39.7% | -16.6%
Cc1cccc(NC(=O)CCCCC(=O)Nc2cccc(C)c2)c1 | 0.2% | nt | nt | nt | nt | -18.6%
CCc1ccc(N=c2c([N+](=O)[O-])nn(-c3ccccc3)n2O)cc1 | ? | 10.9% | 31.6µM* | ? | ? | 44.7µM*
Cc1ccc(CSC2=NS(=O)(=O)c3ccccc32)cc1 | 26.3%[57 µM] | -2.4% | nt | nt | nt | -26.2%[57.1 µM]
COC(CN(C(=O)CCl)C(C(=O)NC1CCCC(C)C1C)c1ccc(C)cc1)OC (stereo unspecified) | 21.2% | -2.6% | -14.0% | 4.0% | 50.1µM* | -24.7%
CC1=NOC(=O)/C1=C\c1ccc(-c2ccc(Br)cc2)o1 | -22.7% | -7.4% | 11.2µM* | 44.7µM* | 5.01µM* | ?
CC(C)N1CCC(N2CCN(Cc3ccc(Oc4ncccn4)cc3)CC2CCO)CC1 (stereo unspecified) | 29.7% | nt | -2.6% | -6.1% | 2.8%[59 µM] | 2.1%
CCOC(=O)C(CS)NCCN[C@@H](CS)C(=O)OCC (stereo partly specified) | nt | nt | nt | 1.58µM* | ? | nt
CC1CN2C(c3ccc(Cl)cc3)=CSC2=N1 (stereo unspecified) | 16.6% | nt | -4.7% | -8.6% | 44.7µM* | -23.8%
O=C(COC(=O)/C=C/c1ccc(F)cc1)Nc1ccc(Cl)cn1 | 19.5% | 2.6% | 4.0% | 7.0% | 23.3%[0.0925 µM] | -11.9%
Cc1c(CCC(=O)O)c(=O)oc2c(C)c3occ(-c4ccc(Br)cc4)c3cc12 | ? | nt | 56.2µM* | -20.9% | 44.7µM* | ?
COc1cccc(OCCNC(=O)c2cccc(OC)c2)c1 | 40.0% | -2.2% | 13.6% | -3.5% | 36.1%[59 µM] | 3.3%
COc1ccc(OC)c(S(=O)(=O)N2CC=C(c3c(C)n(CC(=O)N4CCCC4)c4ccccc34)CC2)c1 | 19.4% | 6.4% | ? | nt | ? | -28.5%
Clc1cccc(/C=N/N2CCN(Cc3ccccc3)CC2)c1 | ? | nt | 39.8µM* | 13.1% | 44.7µM* | 50.1µM*
Cc1occc1-c1nnc(SCC(=O)c2c[nH]c3ccccc23)n1C | -25.7% | 1.0% | -21.7% | 50.1µM* | 39.8µM* | 56.2µM*
CCCCN=C1NN=C(c2cccc([N+](=O)[O-])c2)CS1 | -1.6% | 4.8% | ? | 1.8% | 11.2µM* | -31.0%
COCCCNC(=O)C(C#N)c1nc2ccccc2nc1N1CCCC1 (stereo unspecified) | 34.0% | 8.5% | ? | -23.7% | 39.8µM* | -5.6%
Cc1cc(CNC(=O)c2ccc3c(c2)OCO3)c2ccccc2n1 | 42.6% | 5.1% | -33.3% | 1.0% | 35.5µM* | -5.4%
O=C(Nc1ccc(NC(=O)c2ccc3c(c2)OCCO3)cc1)c1ccccc1 | 32.2% | 7.0% | 5.3% | 2.9% | 20.5%[59 µM] | -7.5%
Cc1ccc(C)c(SCC(=O)Nc2cc(S(=O)(=O)N3CCOCC3)ccc2C)c1 | 15.8% | -13.6% | 5.5% | nt | 14.1µM* | -17.9%
CCOc1ccc(NC(=O)COC(=O)CCN2C(=O)C3CC=CCC3C2=O)cc1OCC (stereo unspecified) | -21.4% | 7.7% | ? | nt | 3.98µM* | ?
CCOc1cc(C)c(C(C)C)cc1S(=O)(=O)n1ccnc1CC | 18.9% | 7.1% | 1.3% | nt | 15.7%[59 µM] | -8.2%
COc1ccc(/C=C/C(=O)N2CCCc3ccccc32)cc1 | 16.9% | 0.0% | -27.3% | 79.4µM* | ? | -9.2%
CN(C)c1ccc(/C=C2\C(=O)Nc3ccccc32)cc1 | nt | 22.8%[56.1 µM] | nt | 56.2µM*! | 14.1µM* | nt
SMILES | HP1b chromo inh | TDP1 inh | BAZ2B inh | Sfp PPTase inh | G9a inh | JMJD2A Tudor
Cc1cccc(-n2c(-c3ccc(Br)o3)n[nH]c2=S)c1 | 21.9% | nt | nt | nt | nt | 79.4µM*
CC1(C)Cc2c(cnn2-c2cccc(F)c2)C(NC(=O)CSc2ccccn2)C1 (stereo unspecified) | 61.5% | 5.0% | -14.1%[57.1 µM] | 20.1% | 0.6% | 1.2%
CCOc1ccc(OCC(=O)N(C)c2c(N)n(Cc3ccccc3)c(=O)[nH]c2=O)cc1 | 32.7% | nt | 4.6% | nt | -20.0%[12.7 µM] | 0.0%
C=CC[C@@H](CC(=O)N[C@H](CO)Cc1ccccc1)C(=O)N[C@H](COC(=O)[C@H](CC=C)CC(=O)OC(C)(C)C)Cc1c[nH]c2ccccc12 | -13.5% | nt | nt | nt | nt | ?
O=C1NCCCc2c1oc1cc(Br)c(O)c(Br)c21 | -4.0% | -5.3% | -2.5% | -12.8% | 50.1µM* | -19.4%
COc1ccccc1Nc1nc(N)nc(CN2CCN(Cc3ccc4c(c3)OCO4)CC2)n1 | 20.6% | 9.8% | ? | ? | 16.6%[12.7 µM] | -17.9%
COc1ccc(Br)cc1CNC(=O)CN1C(=O)CCCc2ccccc21 | 32.1% | -5.0% | -0.3% | nt | 3.7%[59 µM] | -14.5%
Cc1ccc(NC(=O)CN(C)CC(=O)Nc2ccccc2Oc2ccccc2)cc1 | 17.8µM* | 0.0% | 25.1µM* | ? | 35.5µM* | 3.55µM*
CN(CC1CCOCC1)C(=O)CC1C(=O)NCCN1Cc1ccc(-c2ccccc2)cc1 (stereo unspecified) | 30.9% | 2.8% | -11.6% | 14.9% | 3.7% | -12.0%
C#CCOCCOCCOCCNc1nc(N2CCN(C(=O)[C@H]([C@@H](C)O)n3cc(CCCCN)nn3)CC2)nc(N2CCN(C(=O)[C@H](Cc3ccc(O)cc3)n3cc(CCO)nn3)CC2)n1 | 43.0% | 2.6% | ? | ? | 50.1µM* | ?
CC(C)CCC(C(=O)O)C(C)CC(=O)Nc1ccn(-c2ccccc2)n1 (stereo unspecified) | 45.5% | -2.5% | -4.5% | 7.8% | nt | 0.7%
Cc1cccc(NC(=O)c2c(N)sc3c2CCC(C)C3)c1 (stereo unspecified) | 12.6% | nt | -3.0% | nt | 12.6µM* | -27.0%
COc1cc2ccccc2cc1C(=O)N(CCN(C)C)c1nc2c(C)cccc2s1 | 10.9% | 14.5% | ? | ? | 12.6µM* | ?
COc1ccc2cc(-c3[nH]ncc3CN3CCCN(c4ccccc4)CC3)ccc2c1 | 20µM* | 8.1% | 31.6µM* | -2.4% | nt | 35.5µM*
CNc1c2c(nn1C)CCCC2 | 39.8µM*! | 2.9% | ? | -1.6% | ? | 20µM*!
Cc1c(Cl)cccc1NC(=O)Cn1cc2c(n1)CCCC2 | 1.9% | 5.1% | -1.1% | nt | -1.7%[59 µM] | -14.4%
Nc1ccccc1SCC(=O)Nc1ccc2c(c1)OCO2 | 18.8% | 2.0% | 9.4% | -4.9% | 67.3% | -16.0%
CCOc1cc(N2CCOCC2)c(OCC)cc1NC(=O)c1c(-c2ccccc2)noc1C | -15.1% | 3.5%[56.1 µM] | 44.7µM* | nt | -6.3%[2.33 µM] | ?
COc1ccc(OC)c(CCNC(=O)CCCc2nnc3n(C)c(=O)c4sccc4n23)c1 | -12.9% | 0.2% | 5.9% | 7.4% | 18.2% | -20.7%
COC(=O)C(NC(=O)c1ccccc1C(=O)O)c1ccc2ccccc2c1 (stereo unspecified) | 59.9% | 6.3% | -16.9% | 7.2% | 70.8µM* | -2.8%
CC(=O)N1CCN(c2ccc(NC(=O)c3ccc(F)cc3)cc2)CC1 | 30.8% | nt | 7.7% | 10.1% | nt | -12.3%
